Laboratory results: PubChem BioAssay AID651834 (Broad Institute, 2012)
Calls of active or inactive are those of the source. The rule behind the calls is not given here.

Each molecule was assayed against Kelch-like ECH-associated protein 1 (Homo sapiens) (UniProt Q14145) (assay: Keap1-Nrf2 peptide binding inhibitors, dose response, biochemical, fluorescence polarization, dry powder, set 4 (AID 651834)). Conditions: plate reader; series mostly up to 100 µM.
Sequence of Kelch-like ECH-associated protein 1 (Homo sapiens) (Q14145 whole entry, looked up): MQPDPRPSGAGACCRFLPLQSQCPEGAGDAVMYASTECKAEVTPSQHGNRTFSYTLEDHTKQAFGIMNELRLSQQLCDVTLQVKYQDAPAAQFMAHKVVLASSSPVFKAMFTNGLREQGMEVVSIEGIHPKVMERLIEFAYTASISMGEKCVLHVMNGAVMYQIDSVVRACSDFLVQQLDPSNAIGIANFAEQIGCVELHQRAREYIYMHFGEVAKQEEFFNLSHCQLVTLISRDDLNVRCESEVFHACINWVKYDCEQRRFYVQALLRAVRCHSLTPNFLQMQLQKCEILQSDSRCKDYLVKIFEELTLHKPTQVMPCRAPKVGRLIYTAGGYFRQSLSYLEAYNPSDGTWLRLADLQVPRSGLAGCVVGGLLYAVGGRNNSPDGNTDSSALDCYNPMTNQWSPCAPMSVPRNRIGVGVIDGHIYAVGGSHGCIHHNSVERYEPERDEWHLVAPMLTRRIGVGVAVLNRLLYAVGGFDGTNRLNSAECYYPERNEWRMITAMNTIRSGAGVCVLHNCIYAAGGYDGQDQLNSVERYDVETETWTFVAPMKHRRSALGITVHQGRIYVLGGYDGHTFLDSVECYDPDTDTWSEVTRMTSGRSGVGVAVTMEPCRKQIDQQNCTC

outcome, inactive:
O=C1c2ccccc2C(=O)N1CC1c2ccccc2CCN1C(=O)c1cccc(C(F)(F)F)c1 (stereo not given)
COc1cc(/C=C/C(=O)N2CCC=CC2=O)cc(OC)c1OC
O=C1c2ccccc2C(=O)N1CC1c2ccccc2CCN1C(=O)N1CCOCC1 (stereo not given)
O=C1c2ccccc2C(=O)N1CC1c2ccccc2CCN1S(=O)(=O)c1cccc2cccnc12 (stereo not given)
COc1cc(OC)cc(C(=O)N2CCc3ccccc3C2CN2C(=O)c3ccccc3C2=O)c1 (stereo not given)
CCN(CC)C(=O)N1CCc2ccccc2C1CN1C(=O)c2ccccc2C1=O (stereo not given)
CC(=O)N1CCc2ccccc2C1CN1C(=O)c2ccccc2C1=O (stereo not given)
O=C1c2ccccc2C(=O)N1CC1c2ccccc2CCN1C(=O)COc1ccc(Cl)cc1Cl (stereo not given)
O=C(CN1CCc2ccccc2C1CN1C(=O)c2ccccc2C1=O)c1c[nH]c2ccccc12 (stereo not given)
CS(=O)(=O)N1CCc2ccccc2C1CN1C(=O)c2ccccc2C1=O (stereo not given)
